# From PubChem BioAssay
# A number with no mark means an inactive call. Active and inactive are the calls of the source.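 How the source made its calls, unless noted: active means mean inhibition over 43.08%, the solvent-only control mean plus 3 SD; inactive means the rest.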
# Tests used:
# [1] = target: Nuclear receptor coactivator 3 (Homo sapiens) (UniProt Q9Y6Q9); test: NCOA3 GAL4-fusion reporter inhibition – cell-based, luminescence, quadruplicate, confirmation (AID 588792); conditions: HEK293 GAL4-SRC3 luciferase reporter, at 3.6 µM, hits give high values;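 further: 0% = DMSO treated cells and 100% = gossypol at 36 µM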
# [2] = test system: transactivating tegument protein VP16 (Human herpesvirus 1), Gal4-VP16 luciferase reporter; test: repression of VP16-driven luciferase reporter – cell-based, luminescence, high throughput, counter-screen for SRC3 inhibitor project (AID 588794; in the data active means inhibition above about 30%); conditions: mammalian cells, at 3.6 µM, hits give high values
# [3] = target: Nuclear receptor coactivator 1 (Homo sapiens) (UniProt Q15788); test: NCOA1 GAL4-fusion reporter inhibition – cell-based, luminescence, quadruplicate, confirmation (AID 588820;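 active means mean inhibition above 46.68%, the untreated control wells mean plus 3 SD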;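 further: 0% = DMSO wells and 100% = gossypol 36 µM treated wells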); conditions: HEK293 GAL4-SRC1 luciferase reporter, at 3.6 µM, hits give high values
# [4] = repression of VP16-driven luciferase reporter – cell-based, luminescence, high throughput, counter-screen for SRC1 inhibitor project (AID 588824; in the data active means inhibition above about 25%); conditions: cell-based VP16 transactivation luciferase luminescence; at 3.6 µM; hits give high values
# [5] = StAR promoter reporter inhibitors, counter-screen for LRH-1 inverse agonist project, cell-based, luminescence, high throughput (AID 651611; in the data active means inhibition above about 28%); conditions: StAR promoter luciferase reporter counterscreen, at 3.6 µM, hits give high values
# [6] = target: Nuclear receptor subfamily 5 group A member 2 (Homo sapiens) (UniProt O00482); test: NR5A2 activity suppression in reporter cells – cell-based, luminescence, confirmation (AID 651613; in the data active means inhibition above about 42%;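 further: HEK293T cells co-transfected with LRH-1 and StAR promoter luciferase reporter; 0% = vehicle wells and 100% = parental cells lacking receptor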); conditions: cell-based LRH-1 luciferase reporter, inverse agonism; at 3.6 µM; hits give high values
# [7] = target: Steroidogenic factor 1 (Homo sapiens) (UniProt Q13285); test: inverse agonism at SF1 nuclear receptor – cell-based, luminescence, high throughput, counter-screen for LRH-1 inverse agonist project (AID 651614; in the data active means inhibition above about 44%;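 further: cells cotransfected with StAR promoter reporter and SF1 expression vector; 0% = vehicle on cells with receptor and 100% = vehicle on cells lacking receptor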); conditions: cell-based SF1 luciferase reporter, at 3.6 µM, hits give high values
# [8] = compounds suppressing VP16-driven luciferase signal – cell-based, luminescence, high throughput, counter-screen for LRH-1 inverse agonist project (AID 651615; in the data active means inhibition above about 33%); conditions: Gal4-VP16 luciferase reporter cells, at 3.6 µM, hits give high values
# Sequence of Nuclear receptor coactivator 1 (Homo sapiens) (Q15788 whole entry, looked up, the tested form may be a part): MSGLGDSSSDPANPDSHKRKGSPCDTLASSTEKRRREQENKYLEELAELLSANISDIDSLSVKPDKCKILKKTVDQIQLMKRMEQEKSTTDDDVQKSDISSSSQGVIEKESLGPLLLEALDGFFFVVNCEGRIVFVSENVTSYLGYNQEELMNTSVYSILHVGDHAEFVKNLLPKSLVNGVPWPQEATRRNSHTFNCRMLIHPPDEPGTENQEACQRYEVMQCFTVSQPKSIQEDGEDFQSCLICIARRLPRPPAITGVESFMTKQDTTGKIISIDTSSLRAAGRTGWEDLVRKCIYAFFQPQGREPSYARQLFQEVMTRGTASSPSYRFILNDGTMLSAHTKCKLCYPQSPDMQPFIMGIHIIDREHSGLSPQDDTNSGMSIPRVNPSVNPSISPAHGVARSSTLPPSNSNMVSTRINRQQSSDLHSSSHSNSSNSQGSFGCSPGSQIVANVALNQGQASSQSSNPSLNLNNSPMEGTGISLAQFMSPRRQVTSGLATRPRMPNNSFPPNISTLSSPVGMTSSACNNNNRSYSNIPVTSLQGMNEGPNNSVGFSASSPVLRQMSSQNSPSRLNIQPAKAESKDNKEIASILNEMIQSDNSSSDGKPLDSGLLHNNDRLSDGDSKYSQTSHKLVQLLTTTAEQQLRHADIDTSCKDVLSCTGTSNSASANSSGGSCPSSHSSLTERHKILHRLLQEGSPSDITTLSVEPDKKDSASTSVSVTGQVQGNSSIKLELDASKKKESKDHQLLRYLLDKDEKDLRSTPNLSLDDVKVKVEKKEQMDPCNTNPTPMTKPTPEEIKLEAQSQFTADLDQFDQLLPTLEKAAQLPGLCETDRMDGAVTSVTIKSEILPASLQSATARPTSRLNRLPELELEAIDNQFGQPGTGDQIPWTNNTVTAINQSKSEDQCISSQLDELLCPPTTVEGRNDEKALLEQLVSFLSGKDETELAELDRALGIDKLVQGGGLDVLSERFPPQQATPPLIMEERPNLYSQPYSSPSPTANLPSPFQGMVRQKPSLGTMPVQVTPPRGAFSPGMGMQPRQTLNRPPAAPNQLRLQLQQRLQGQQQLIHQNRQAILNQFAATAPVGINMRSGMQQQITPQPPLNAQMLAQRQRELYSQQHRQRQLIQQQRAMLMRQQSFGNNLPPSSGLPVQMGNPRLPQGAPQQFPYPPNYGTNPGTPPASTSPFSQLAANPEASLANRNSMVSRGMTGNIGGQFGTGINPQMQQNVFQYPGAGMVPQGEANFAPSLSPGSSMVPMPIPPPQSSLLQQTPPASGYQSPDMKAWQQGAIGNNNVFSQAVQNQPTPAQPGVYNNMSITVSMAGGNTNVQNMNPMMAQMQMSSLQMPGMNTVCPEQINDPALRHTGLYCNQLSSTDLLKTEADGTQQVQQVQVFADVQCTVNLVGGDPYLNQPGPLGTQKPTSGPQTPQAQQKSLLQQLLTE
# Sequence of Nuclear receptor coactivator 3 (Homo sapiens) (Q9Y6Q9 whole entry, looked up, the tested form may be a part): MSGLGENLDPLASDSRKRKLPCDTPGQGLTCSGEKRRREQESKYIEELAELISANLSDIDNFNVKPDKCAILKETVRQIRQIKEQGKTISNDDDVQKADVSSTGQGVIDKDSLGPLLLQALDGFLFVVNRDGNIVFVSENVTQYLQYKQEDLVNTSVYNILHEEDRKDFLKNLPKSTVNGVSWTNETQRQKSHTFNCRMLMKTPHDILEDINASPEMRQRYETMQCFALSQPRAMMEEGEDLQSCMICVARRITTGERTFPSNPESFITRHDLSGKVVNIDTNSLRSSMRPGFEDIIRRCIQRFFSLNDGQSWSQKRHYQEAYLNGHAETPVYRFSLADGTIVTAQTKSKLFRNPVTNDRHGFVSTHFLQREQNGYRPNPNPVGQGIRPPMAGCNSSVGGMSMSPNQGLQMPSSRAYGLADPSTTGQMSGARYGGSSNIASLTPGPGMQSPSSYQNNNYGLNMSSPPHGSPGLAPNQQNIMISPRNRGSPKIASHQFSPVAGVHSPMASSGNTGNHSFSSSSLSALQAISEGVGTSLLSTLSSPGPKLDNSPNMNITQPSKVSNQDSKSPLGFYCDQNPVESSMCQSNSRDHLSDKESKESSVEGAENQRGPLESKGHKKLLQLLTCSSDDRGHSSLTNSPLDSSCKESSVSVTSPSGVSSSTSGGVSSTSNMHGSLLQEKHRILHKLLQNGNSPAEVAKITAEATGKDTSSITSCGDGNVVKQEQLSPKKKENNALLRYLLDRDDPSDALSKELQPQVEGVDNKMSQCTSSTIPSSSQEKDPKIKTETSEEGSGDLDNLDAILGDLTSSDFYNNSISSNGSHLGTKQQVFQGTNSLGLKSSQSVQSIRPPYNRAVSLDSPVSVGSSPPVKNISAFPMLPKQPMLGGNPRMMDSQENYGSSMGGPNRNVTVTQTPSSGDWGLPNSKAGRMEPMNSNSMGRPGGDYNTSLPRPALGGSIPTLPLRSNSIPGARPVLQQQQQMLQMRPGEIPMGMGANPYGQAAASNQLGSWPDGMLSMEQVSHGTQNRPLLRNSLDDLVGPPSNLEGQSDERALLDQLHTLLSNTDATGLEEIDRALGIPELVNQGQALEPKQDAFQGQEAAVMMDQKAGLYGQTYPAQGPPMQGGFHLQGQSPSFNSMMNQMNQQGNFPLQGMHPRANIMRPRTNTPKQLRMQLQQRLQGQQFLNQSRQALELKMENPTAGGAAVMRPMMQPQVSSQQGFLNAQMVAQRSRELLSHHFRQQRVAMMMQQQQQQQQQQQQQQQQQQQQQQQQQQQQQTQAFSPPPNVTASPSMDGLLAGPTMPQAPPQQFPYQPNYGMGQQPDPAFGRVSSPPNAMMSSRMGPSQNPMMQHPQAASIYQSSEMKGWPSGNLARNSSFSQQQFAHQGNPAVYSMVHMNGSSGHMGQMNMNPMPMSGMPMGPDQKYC
# Sequence of Steroidogenic factor 1 (Homo sapiens) (Q13285 whole entry, looked up, the tested form may be a part): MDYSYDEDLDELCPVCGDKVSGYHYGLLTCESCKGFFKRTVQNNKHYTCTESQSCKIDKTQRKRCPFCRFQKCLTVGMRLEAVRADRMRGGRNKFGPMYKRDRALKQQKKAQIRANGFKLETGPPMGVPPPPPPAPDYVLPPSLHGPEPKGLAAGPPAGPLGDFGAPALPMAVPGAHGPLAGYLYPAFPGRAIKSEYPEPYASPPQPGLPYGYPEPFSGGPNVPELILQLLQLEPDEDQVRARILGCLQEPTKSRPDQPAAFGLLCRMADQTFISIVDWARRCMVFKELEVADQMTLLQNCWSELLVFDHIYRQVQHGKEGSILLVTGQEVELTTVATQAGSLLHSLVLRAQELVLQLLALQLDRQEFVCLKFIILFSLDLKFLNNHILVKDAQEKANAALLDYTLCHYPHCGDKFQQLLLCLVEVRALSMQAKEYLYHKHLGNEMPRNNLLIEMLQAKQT
# Sequence of Nuclear receptor subfamily 5 group A member 2 (Homo sapiens) (O00482 whole entry, looked up): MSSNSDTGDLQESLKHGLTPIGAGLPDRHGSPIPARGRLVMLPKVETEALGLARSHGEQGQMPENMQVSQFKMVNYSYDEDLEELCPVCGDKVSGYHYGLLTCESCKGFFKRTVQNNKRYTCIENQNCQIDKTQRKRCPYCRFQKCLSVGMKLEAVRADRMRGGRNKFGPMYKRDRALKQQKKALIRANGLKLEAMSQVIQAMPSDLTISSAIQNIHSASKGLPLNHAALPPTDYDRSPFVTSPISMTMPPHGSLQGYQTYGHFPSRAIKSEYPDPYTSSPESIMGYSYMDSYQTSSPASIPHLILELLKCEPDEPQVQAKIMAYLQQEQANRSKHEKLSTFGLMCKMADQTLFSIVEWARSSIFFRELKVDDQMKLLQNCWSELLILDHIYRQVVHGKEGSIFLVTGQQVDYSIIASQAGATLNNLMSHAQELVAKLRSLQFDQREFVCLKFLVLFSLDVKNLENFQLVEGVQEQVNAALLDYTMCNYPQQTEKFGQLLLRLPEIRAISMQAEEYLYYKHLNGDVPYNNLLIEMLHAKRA
Compound,inhibition [1],inhibition [2],inhibition [3],inhibition [4],inhibition [5],inhibition [6],inhibition [7],inhibition [8]
CN(C)c1ccc(/C=C/c2ccc3ccccc3n2)cc1,33.3%,29%,0.35%,14.3%,55.6% (active),59.3% (active),72.4% (active),29.4%
CC(C)=CC(O)C/C(C)=C/COc1ccc2ccc(=O)oc2c1 (stereo not given),17.4%,38.5% (active),0.43%,40.6% (active),-4.64%,31.5%,29.2%,-10.8%
CC(C)CC[n+]1ccccc1/C=C/c1ccc(N(C)C)cc1,60.5% (active),79.3% (active),54.6% (active),79.3% (active),64.3% (active),105% (active),90.4% (active),87.1% (active)
Nc1nc(N)c2c(ccc3c2ccn3Cc2cccc([N+](=O)[O-])c2)n1,76.1% (active),42.6% (active),71.1% (active),40.8% (active),72.6% (active),65.6% (active),67.4% (active),43.3% (active)
CC1(C)CC(N2CCN(c3ccccc3)CC2)=CC(=[N+]2CCCC2)C1,23.8%,37.6% (active),2.88%,33.1% (active),30% (active),73.2% (active),66.5% (active),63.7% (active)
CCc1nc(N)nc(N)c1-c1ccc(N(C)Cc2ccccc2)c([N+](=O)[O-])c1,63.5% (active),54.7% (active),69.4% (active),60.4% (active),71.8% (active),69.6% (active),65.9% (active),64.1% (active)
CC(=NNC(=S)Nc1ccc(C)cc1)c1ccccn1,59% (active),69.9% (active),46.8% (active),66% (active),66.1% (active),68.7% (active),85.4% (active),52.6% (active)
COc1ccccc1C(=O)Nc1nc2ccccc2s1,85.4% (active),79.6% (active),56.6% (active),71% (active),85.9% (active),86.4% (active),88% (active),75.6% (active)
CCCCC(=O)NC(c1ccccc1Cl)c1ccc2cccnc2c1O (stereo not given),26.3%,32.7% (active),41%,50.9% (active),74.1% (active),76.5% (active),80.8% (active),74.4% (active)
COc1cccc(Cn2c(NCc3cccnc3)nc3c2c(=O)n(C)c(=O)n3C)c1,50.8% (active),41.3% (active),58.1% (active),38% (active),59.4% (active),55.5% (active),50.3% (active),62.8% (active)
COc1ccccc1-n1cc([C@@H]2C[C@H]3CN(c4ccccc4)C(=O)[C@]34CCCN24)cn1,53.1% (active),38% (active),26.6%,47.4% (active),36.2% (active),57.8% (active),19.5%,69.6% (active)
CC(=O)NC(c1ccc(Cl)cc1)c1ccc2cccnc2c1O (stereo not given),83% (active),79.9% (active),80% (active),78.4% (active),89.2% (active),104% (active),91.2% (active),87% (active)
CCN(CC)c1ccc(C(=C2C=CC(=[N+](CC)CC)C=C2)c2ccc(N(CC)CC)cc2)cc1,85.3% (active),89.9% (active),60.9% (active),84.3% (active),85.6% (active),110% (active),97.1% (active),97.1% (active)
Cc1cccn2c(=O)c3cc(C(=O)NCCN4CCOCC4)c(=N)n(Cc4ccc(F)cc4)c3nc12,36.9%,41.6% (active),44.4%,28.3% (active),45.4% (active),73.9% (active),61.6% (active),60.1% (active)
CC1(C)CC(N2CCCCC2)=CC(=[N+]2CCCCC2)C1,21.5%,44.1% (active),14.8%,39.7% (active),30.1% (active),80% (active),69.1% (active),67.3% (active)
COc1ccc2[nH]c3c(C)c4ccncc4c(C)c3c2c1,-29%,53.7% (active),24.4%,52.5% (active),60.9% (active),67.1% (active),68.7% (active),72.1% (active)
COC(C(=O)C(O)C(C)O)C1Cc2cc3cc(OC4CC(OC5CC(O)C(O)C(C)O5)C(O)C(C)O4)c(C)c(O)c3c(O)c2C(=O)C1OC1CC(OC2CC(OC3CC(O)C(OC)C(C)O3)C(O)C(C)O2)C(O)C(C)O1 (stereo not given),93.6% (active),93.9% (active),78% (active),92.2% (active),93.6% (active),109% (active),97.2% (active),99.4% (active)
O=C1[C@@H]2Cc3c([nH]c4ccccc34)C(c3ccc([N+](=O)[O-])cc3)N2C(=O)CN1C1CC1 (stereo not given in full),63.7% (active),64% (active),62.3% (active),62.6% (active),60.7% (active),67.9% (active),71.4% (active),75.7% (active)

Compound,inhibition [1],inhibition [2],inhibition [3],inhibition [4],inhibition [5],inhibition [6],inhibition [7],inhibition [8]
Cc1cc(/C=N/n2cnnc2)c(C)n1-c1ccc(OCc2ccc(Cl)cc2Cl)cc1,19.7%,43.4% (active),8.2%,37.6% (active),36.5% (active),67% (active),68.7% (active),62.3% (active)
CCN1/C(=C/c2ccc3ccccc3[n+]2CC)C=Cc2ccccc21,74% (active),86.2% (active),55.5% (active),84.7% (active),78.7% (active),110% (active),93% (active),89.3% (active)
COc1ccc(NC(=O)c2cc(-c3cc(C)cc(F)c3)n[nH]2)cc1OC,23.5%,44.4% (active),15.5%,33.5% (active),39.5% (active),55.6% (active),59.6% (active),61.5% (active)
Cc1ccc2[nH]c3c(c2c1)CCCC3NC(=O)CCl (stereo not given),87.4% (active),84.2% (active),44.3%,82.4% (active),92% (active),106% (active),96.3% (active),92.3% (active)
COc1ccc(-[n+]2c(C)cc(/C=C3\Sc4ccccc4N3C)cc2C)cc1,74.4% (active),83.5% (active),47.5% (active),78.8% (active),74.5% (active),106% (active),90% (active),87.4% (active)
CN(C)c1cc[n+](CC(=O)c2ccc(-c3ccccc3)cc2)cc1,35.6%,57.6% (active),35%,66.5% (active),43.8% (active),82.3% (active),71.8% (active),67.9% (active)
CCOC(=O)c1cc2c(=Cc3ccc(N(C)C)cc3)c3ccccc3n2[n+]1C,46.2% (active),63.4% (active),22.9%,59.5% (active),49.3% (active),105% (active),85.7% (active),90.4% (active)
Cc1ccc(-n2c(-c3ccc(Br)cc3)c[n+]3c2CCc2ccc4cccnc4c2-3)cc1,89.4% (active),86.1% (active),74.8% (active),87.5% (active),83.8% (active),111% (active),95.8% (active),96.3% (active)
CC[n+]1ccc(/C=C/c2c[nH]c3ccccc23)cc1,8.39%,22.7%,-16.8%,25.5% (active),18%,65% (active),55.9% (active),60.8% (active)
O=C(O)CSCC(=O)Nc1ccc(C2CCCCC2)cc1,72% (active),62.4% (active),64.2% (active),63.7% (active),71.4% (active),78.8% (active),64.5% (active),63.6% (active)
CCN(CC)c1ccc2nc3ccccc3[n+](CC)c2c1,50.2% (active),54.2% (active),40.5%,59.6% (active),69.4% (active),88.3% (active),80.2% (active),68.7% (active)
COc1ccc(NC(=O)c2sc(=O)n(Cc3cccc(C(F)(F)F)c3)c2C)cc1OC,24.9%,57.4% (active),19%,52.7% (active),46% (active),67.8% (active),69% (active),73.9% (active)
COc1ccc(C2=Nn3c([n+](C)c4ccccc43)SC2)cc1,45.3% (active),68.3% (active),21.8%,66.5% (active),59.1% (active),95.7% (active),86.5% (active),78.7% (active)
CCC(NC(=O)Nc1nnc(C(F)(F)F)s1)(C(F)(F)F)C(F)(F)F,60.7% (active),82% (active),50.1% (active),85.6% (active),79.3% (active),103% (active),90.6% (active),90.5% (active)
Cc1ccc2[nH]c3nc(N/N=C/c4cccc(O)c4)nnc3c2c1,35.7%,54.6% (active),27.8%,48.2% (active),51% (active),65.6% (active),63.6% (active),69.8% (active)
CCCCCCCC[n+]1cccc2c3ccccc3ccc21,78.5% (active),81.6% (active),59.1% (active),83.7% (active),77% (active),107% (active),92.8% (active),93.8% (active)
O=C(N/N=C/c1ccc[nH]1)c1ccc(COc2cccc3cccnc23)cc1,83% (active),71.8% (active),0.58%,66.5% (active),86% (active),109% (active),96.3% (active),88.4% (active)
